The nature of experiment [1]: qHTS Assay for Lipid Storage Modulators (AID 1519; calls by dose curve; on activity change, negative = inhibition: on the % scale 0 is the no-effect control and ±100 the full control effect). Particulars: Drosophila S3 cells, BODIPY lipid droplet/cell ratio, laser cytometry, cells loaded with oleic acid. The method, boiled down:
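Cells seeded at 5,000 per well were treated with compounds over a concentration series and loaded with oleic acid (400 uM, as added). Lipid droplet fluorescence (488 nm excitation, 500-530 nm channel) was read by laser-scanning cytometry and normalized to 20 uM Triacsin C.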
(In general: Quantitative high-throughput screening tests each substance at several concentrations.)

Experiment [2] in a line: Cell Viability - LYMP2-002 (AID 977).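 Further: plate controls were DMSO only for no effect and 92 µM tetraoctylammonium bromide for full effect.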 To be noted: LYMP2-002 lymphoblastoid cell viability, qHTS; series mostly up to 92.2 µM. The method, boiled down: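 Luminescent ATP readout (CellTiter-Glo, 30 min room temperature) after 24 h compound exposure at 37 C of a human lymphoblastoid line, 2500 cells/well. AC50 values derived by standard Hill fitting of qHTS concentration-response data.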

A short description of experiment [3]: Cell Viability - LYMP2-006 (AID 978). Further: on the % scale 0 is the no-effect control and ±100 the full control effect; nearly all actives have a fitted effect of over 60% in size. Particulars: LYMP2-006 lymphoblastoid cell viability, qHTS; series mostly up to 92.2 µM. The method in brief: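 Potency values are Hill-fit AC50s for decreases in intracellular ATP (CellTiter-Glo luminescence). LYMP2-006 lymphoblastoid cells, 2500 per well, were exposed to compound in complete culture medium for 24 hr at 37 C.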

Experiment [4] is described as follows: Cell Viability - LYMP2-007 (AID 979).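 Further: cells exposed to compound for 24 h before reading; 0% = DMSO only and the negative end = 92 µM tetraoctylammonium bromide; nearly all actives have a fitted effect of over 60% in size.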 Particulars: LYMP2-007 lymphoblastoid cell viability; series mostly up to 92.2 µM. The method in brief: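 Human lymphoblastoid LYMP2-007 cells (2500/well) preincubated 5 h at 37 C, then treated 24 h at 37 C in complete medium. Viability by CellTiter-Glo ATP luminescence after 30 min at room temperature; AC50 from Hill fits.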

Experiment [5] can be described thus: Cell Viability - LYMP2-008 (AID 980). Further: on the % scale 0 is the no-effect control and ±100 the full control effect; nearly all actives have a fitted effect of over 60% in size. To be noted: LYMP2-008 lymphoblastoid cell viability, qHTS; series mostly up to 92.2 µM. The method, boiled down:
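LYMP2-008 lymphoblastoid cells (2500/well) plated 5 h, then treated 24 h at 37 C in complete medium. Viability read as intracellular ATP by CellTiter-Glo luminescence after 30 min at room temperature; AC50 from Hill fits.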

The nature of experiment [6]: Cell Viability - LYMP2-010 (AID 981). Further: on the % scale 0 is the no-effect control and ±100 the full control effect; nearly all actives have a fitted effect of over 55% in size. To be noted: LYMP2-010 lymphoblastoid cell viability, qHTS; series mostly up to 92.2 µM. The method, boiled down:
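Human lymphoblastoid LYMP2-010 cells (2500/well) treated 24 h at 37 C in complete medium; viability read as intracellular ATP by CellTiter-Glo luminescence. AC50 from Hill fits of concentration-response data; tetraoctylammonium bromide positive control.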

A short description of experiment [7]: Cell Viability - LYMP2-012 (AID 982).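 Further: cellular ATP by luciferase luminescence where a drop means cytotoxicity; cells exposed to compound for one day before reading; 0% = DMSO only and full loss = 92 µM tetraoctylammonium bromide; nearly all actives have a fitted effect of over 55% in size.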 Particulars: LYMP2-012 lymphoblastoid cell viability qHTS; series mostly up to 92.2 µM.
Experiment [8] is described as follows: Cell Viability - LYMP2-014 (AID 983).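 Further: plate controls were DMSO only for no effect and 92 µM tetraoctylammonium bromide for full effect; nearly all actives have a fitted effect of over 50% in size.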 Particulars: LYMP2-014 lymphoblastoid cells, viability qHTS; series mostly up to 92.2 µM. The method, boiled down: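 LYMP2-014 human lymphoblastoid cells, 2500/well, treated 24 h at 37 C in complete medium; viability by CellTiter-Glo ATP luminescence after 30 min at room temperature. AC50 from Hill fits of qHTS concentration-response; tetraoctylammonium bromide positive control.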

Experiment [9] can be described thus: Cell Viability - LYMP2-016 (AID 984). Further: on the % scale 0 is the no-effect control and ±100 the full control effect; nearly all actives have a fitted effect of over 55% in size. Particulars: LYMP2-016 lymphoblastoid cell viability, qHTS; series mostly up to 92.2 µM. The method, boiled down: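 Cytotoxicity was scored by luminescent ATP content (CellTiter-Glo) after 24 h compound exposure at 37 C of a human lymphoblastoid line at 2500 cells/well. Concentration-response data were fitted to the Hill equation for AC50.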

The nature of experiment [10]: Cell Viability - LYMP2-018 (AID 985).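 Further: compound exposure lasted 24 hr at 37 °C; plate controls were DMSO only for no effect and tetraoctylammonium bromide at 92 µM for full effect; nearly all actives have a fitted effect of over 50% in size.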 To be noted: LYMP2-018 lymphoblastoid cells, viability (qHTS); series mostly up to 92.2 µM. The method in brief:
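Human lymphoblastoid LYMP2-018 cells, 2500/well, settled 5 hr at 37 C then exposed to compound 24 hr at 37 C; intracellular ATP measured by CellTiter-Glo luminescence. AC50 from Hill-equation concentration-response fits.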

Experiment [11] in a line: Cell Viability - LYMP2-020 (AID 986).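 Further: plate controls were DMSO only for no effect and tetraoctylammonium bromide at 92 µM for full effect; nearly all actives have a fitted effect of over 55% in size.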 To be noted: series mostly up to 92.2 µM. The method, boiled down:
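Human lymphoblastoid LYMP2-020 cells (2500/well) preincubated 5 h at 37 C, then treated 24 h at 37 C. Viability measured as intracellular ATP by CellTiter-Glo luminescence after 30 min at room temperature; AC50 from Hill fits.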

Experiment [12] is described as follows: Cell Viability - LYMP2-022 (AID 987). Particulars: LYMP2-022 lymphoblastoid cell viability; series mostly up to 92.2 µM. The method in brief: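 LYMP2-022 lymphoblastoid cells (2500/well, complete medium) were treated with compounds for 24 hours at 37 C; intracellular ATP was then read by CellTiter-Glo luminescence after 30 min at room temperature. AC50 values were derived from Hill-equation fits.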

Experiment [13] in a line: Cell Viability - LYMP2-024 (AID 988).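 Further: plate controls were DMSO only for no effect and 92 µM tetraoctylammonium bromide for full effect; nearly all actives have a fitted effect of over 60% in size.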 To be noted: LYMP2-024 lymphoblastoid cell viability; series mostly up to 92.2 µM. The method, boiled down:
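Human lymphoblastoid LYMP2-024 cells (2500/well) rested 5 hr, then treated with compound for 24 hr at 37 C in complete medium. Viability was measured as intracellular ATP by CellTiter-Glo luminescence. AC50 values came from Hill-equation fits.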

The nature of experiment [14]: Cell Viability - LYMP1-002 - Assay at 24 hr (AID 993). Further: on the % scale 0 is the no-effect control and ±100 the full control effect. To be noted: LYMP1-002 lymphoblastoid cells viability; series mostly up to 92.2 µM. The method, boiled down:
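Human lymphoblastoid LYMP1-002 cells (2500/well) treated 24 h at 37 °C; viability as intracellular ATP by CellTiter-Glo luminescence. Tetraoctylammonium bromide as positive control; AC50 from Hill-equation fits of qHTS concentration-response.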

Experiment [15] is described as follows: Cell Viability - LYMP1-002 - Assay at 40 hr (AID 994). To be noted: LYMP1-002 lymphoblastoid cell viability; series mostly up to 92.2 µM. The method, boiled down:
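LYMP1-002 human lymphoblastoid cells (2500/well, complete medium) were treated with compounds for 40 hr at 37 C. Intracellular ATP was measured by CellTiter-Glo luminescence, and AC50 values came from Hill-equation fits of concentration-response data; tetraoctylammonium bromide was the positive control.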

The target of experiment [16] is Alpha-galactosidase A (Homo sapiens) (UniProt P06280). Nature of the experiment: Counterscreen for Glucocerebrosidase Inhibitors: qHTS Assay for Human alpha-Galactosidase at pH 4.5 (AID 992). Further: 0% is about no effect. Particulars: purified enzyme, fluorogenic substrate; series mostly up to 76.9 µM. The method, boiled down: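 Read-out is 4-methylumbelliferone fluorescence (365 nm excitation, 440 nm emission) after a pH 10 NaOH/glycine stop. Reactions held 2 nM enzyme and 80 uM substrate at pH 4.5 for 20 min at room temperature.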
Chain of Alpha-galactosidase A (Homo sapiens) (P06280 whole entry, looked up): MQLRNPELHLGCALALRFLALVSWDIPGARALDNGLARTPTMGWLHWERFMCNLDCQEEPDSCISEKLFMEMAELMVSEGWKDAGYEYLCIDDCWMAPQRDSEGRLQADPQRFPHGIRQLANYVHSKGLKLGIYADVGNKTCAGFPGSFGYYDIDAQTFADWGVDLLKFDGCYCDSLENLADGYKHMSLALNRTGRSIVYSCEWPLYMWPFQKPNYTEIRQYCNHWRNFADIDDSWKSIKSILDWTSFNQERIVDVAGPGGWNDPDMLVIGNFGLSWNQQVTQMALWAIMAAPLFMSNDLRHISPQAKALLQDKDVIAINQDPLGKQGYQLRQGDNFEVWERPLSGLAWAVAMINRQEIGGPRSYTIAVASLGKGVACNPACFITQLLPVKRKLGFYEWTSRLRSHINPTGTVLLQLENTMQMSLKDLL

Experiment [17] addresses alpha-glucosidase (Oryza sativa, rice) (UniProt Q653V4). Nature of the experiment: Counterscreen for Glucocerebrosidase Inhibitors: qHTS Assay for Rice alpha-Glucosidase at pH 5.0 (AID 997).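 Further: 0% = full activity with enzyme and -100% = basal without enzyme.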 Particulars: rice alpha-glucosidase enzyme activity; series mostly up to 76.9 µM. The method in brief: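 Rice alpha-glucosidase (4 nM final) with 400 uM 4-methylumbelliferyl-alpha-D-glucopyranoside in citrate buffer pH 5.0, 20 min at room temperature, stopped at pH 10; fluorescence 365/440 nm, compounds 0.7 nM–77 uM, AC50 from Hill fits.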
(The purpose of a counterscreen is to sort out artefacts and off-target activity.)

The target of experiment [18] is DNA repair nuclease/redox regulator APEX1 (Homo sapiens) (UniProt P27695). As to the kind of experiment: qHTS Validation Assay for Inhibitors of the Human Apurinic/apyrimidinic Endonuclease 1 (APE1) (AID 1705;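 further: TAMRA fluorescence gain over two minutes as APE1 cuts a quenched THF abasic duplex; on the % scale 0 is the no-effect control and ±100 the full control effect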). To be noted: purified APE1 endonuclease activity, fluorescence, titration; series mostly up to 57.1 µM. The method in brief:
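Activity read as rising fluorescence (598 nm emission, 525 nm excitation) from incision of a TAMRA/BHQ-2 duplex carrying a THF abasic site (50 nM). Compound and enzyme sat 15 min at RT before substrate start; signal change between first and third 60-s reads.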

Experiment [19] can be described thus: Counterscreen for APE1 Inhibitors: Fluorescent Dye Displacement Validation Assay (AID 1707).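 Further: plate controls were ThO with dsDNA and no compound for no effect and ThO without dsDNA for full effect.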 To be noted: fluorescent dye displacement from DNA; series mostly up to 57.1 µM. The method in brief:
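ThO 250 nM + dsDNA 50 nM (THF abasic site, 5'-TAMRA), Tris-HCl pH7.5/50mM NaCl/2 mM MgCl2/0.01% Tween-20; compounds pin-transferred; ex 480/em 540 nm endpoint. Neutral = no compound; no-DNA ThO wells = negative control.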

The mark [20] stands for this setting: measured here: cell count channel max response.
Setting [21] is: measured here: lipid channel max response.

Several values for one entry are separate records, joined by “and”; a condition that tells them apart may be missing. Identical values can stand only once. Records with an inconclusive call do not appear. Activity calls are given as the source filed them. Unless noted, the call rests on the fitted dose curve; in most records, active means well fitted curve in the direction sought with a large enough effect; inconclusive means small, poorly fitted or top-dose-only effect, or another doubt; inactive means no such curve, though single readings can be large; an effect the other way counts as inactive or inconclusive.

Chain of DNA repair nuclease/redox regulator APEX1 (Homo sapiens) (P27695 whole entry, looked up): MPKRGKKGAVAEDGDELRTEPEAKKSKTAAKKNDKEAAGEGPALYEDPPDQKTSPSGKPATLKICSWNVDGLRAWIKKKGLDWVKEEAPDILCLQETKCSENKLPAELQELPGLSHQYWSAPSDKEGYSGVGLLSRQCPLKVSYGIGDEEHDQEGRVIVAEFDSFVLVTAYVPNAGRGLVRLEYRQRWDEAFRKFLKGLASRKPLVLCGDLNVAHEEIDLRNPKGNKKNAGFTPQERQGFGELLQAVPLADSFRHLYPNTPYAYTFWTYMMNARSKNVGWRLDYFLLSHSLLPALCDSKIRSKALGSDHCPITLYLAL

In the case of `O=C(O)P(=O)(O)O`, in [1] (at 57.5 µM (top of the series)), the activity change, negative = inhibition was 3.11% (inactive). Moreover, the values for the max response in experiment [1] (setting [20]) and in experiment [1] (setting [21]) were 17.9% and 24.7%, respectively.
The corresponding values for `Cc1ncc(CO)c(C=O)c1O` are -6.06% (inactive), -8.99% and -15.3%.
Take `CCN(CC)CCNC(=O)c1cc(Br)c(N)cc1OC`: the activity change, negative = inhibition is -3.04% (inactive) in experiment [1] (at 25.7 µM (top of the series)) and 5.14% (inactive) in experiment [1] (at 57.5 µM (top of the series)). Further, the max response in [1] (setting [20]) was -6.94% and 12.8%; in experiment [1] (setting [21]), -8.36% and 21.9%.
For `COc1ccc(C(Cl)=C(c2ccc(OC)cc2)c2ccc(OC)cc2)cc1`, the molecule was called inactive in experiment [2], in [3], in experiment [4], in experiment [5], in [6] and in experiment [7]. Also, the outcome in [8], in experiment [9], in experiment [12] and in experiment [14] was inactive. Besides, the Potency entry in [10], in experiment [11], in experiment [13] and in experiment [15] was “inactive” throughout. Moreover, the activity change, negative = inhibition in experiment [1] (at 25.7 µM (top of the series)) is 1.46% (inactive). In addition, the max response in [1] (setting [20]) was -13.4%; in experiment [1] (setting [21]), -12.3%.
On to `O=C(O)CCC(=O)Nc1ccc(S(=O)(=O)Nc2nccs2)cc1`, for which the activity change, negative = inhibition in [1] (at 25.7 µM (top of the series)) is 0.767% (inactive); in experiment [1] (at 57.5 µM (top of the series)) it was 7.18% (inactive). In addition, the max response in experiment [1] (setting [20]) was 5.61% and 16.3%; in [1] (setting [21]) it was 3.26% and 28.6%.
On to `CCN(CC)CCNc1ccc(CO)c2sc3ccccc3c(=O)c12`, for which the activity change, negative = inhibition is -5.73% (inactive) in experiment [1] (at 25.7 µM (top of the series)) and -11.5% (inactive) in experiment [1] (at 57.5 µM (top of the series)). The max response in experiment [1] (setting [20]) is -10.2% and 2.62%; in experiment [1] (setting [21]), -16.8% and -5.8%.
Turning to `NS(=O)(=O)Cc1noc2ccccc12`, the result in [16] and in experiment [17] was inactive.
As to `NC(N)=NCc1cccc(I)c1`, the molecule was classed as inactive in experiment [16], in experiment [17] and in [19]. Also, the activity change, negative = inhibition in experiment [1] (at 57.5 µM (top of the series)) was 3.74% (inactive). In addition, the max response in [1] (setting [20]) was -19.1%; in experiment [1] (setting [21]) it was -12.1%. Further, the Potency result in experiment [18] was “inactive”.

The record behind these values is PubChem BioAssay (NCATS).
